Rows were chosen to be rich in hits. Some 2.1% of all compounds tested hit in one or more screens of this group.
TDP-43 yeast inh: rescues yeast growth from TDP-43 toxicity; AID 652104; TDP-43 expressing yeast growth rescue, BacTiter-Glo, 24 h; Potency, µM (doses to about 46.1 µM), inactives show at the highest dose growth rescue (activation), hits mostly activators; 410,000 tested, 1.8% active; also: % of control where 0% means no effect; nearly all actives have a fitted effect of over 50% in size
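Yeast cells expressing TDP-43 under galactose induction are exposed to compounds for 24 hr at 30 deg C. BacTiter-Glo luminescence measures growth, so protective compounds score as activators.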
aSyn rescue: alpha-synuclein toxicity inhibition in yeast. Yeast expressing alpha-synuclein, growth rescue, BacTiter-Glo, 24 h. Potency, µM (series often up to 46.1 µM), inactives show at the highest dose growth rescue (activation), most hits filed as activators. 370,000 tested, 0.14% active; also: % of control where 0% means no effect; nearly all actives have a fitted effect of over 65% in size
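Screening used galactose-induced yeast with toxic alpha-synuclein levels, exposed to compound for 24 hr at 30 deg C. Cell growth, read with BacTiter-Glo luminescence, gave the measured signal.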
Abeta yeast res: A-beta toxicity reversal in yeast; yeast expressing A-beta42, growth rescue, OD600, 48 h; response scale: 0% DMSO, 100% iron-clioquinol control; AID 1347071; Potency, µM (doses to about 46.1 µM), hits mostly activators; 410,000 tested, 0.063% active; also: nearly all actives have a fitted effect of over 55% in size
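Yeast A-beta toxicity model in growth medium with pinned compounds, 48 h at 30 C; growth read as absorbance at 600 nm. Normalized to FeCl3/clioquinol equimolar mix (positive) and DMSO (negative).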
FUS suppressor: suppressors of FUS proteinopathy in yeast | S. cerevisiae FUS-expressing, growth rescue, OD600, 24 h | Potency, µM (doses to about 76.6 µM), actives largely listed as activators | 390,000 tested, 0.24% active | AID 1347120;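 also: plate controls were DMSO vehicle for no effect and reference control for full effect; nearly all actives have a fitted effect of over 55% in size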
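Quantitative HTS measuring growth restoration of FUS-toxic yeast. Galactose-induced cells (OD 0.005) were exposed 24hr at 30C to compounds at several concentrations, then absorbance at 600 nm was recorded.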
* marks the source's active call; other numbers are inactive results; i = inactive; ? = inconclusive; nt = not tested or not shown; ! = a repeat was not active. Calls follow the shape of the dose curve; as a rule, active = well fitted curve in the direction sought with a large enough effect; inconclusive = small, poorly fitted or top-dose-only effect, or another doubt; inactive = no such curve, though single readings can be large; an effect the other way counts as inactive or inconclusive. Potency is read from the fitted curve at half-maximal effect.

SMILES	TDP-43 yeast inh	aSyn rescue	Abeta yeast res	FUS suppressor
Clc1cccc(CNc2ccn3nc(-c4ccc(OCc5ccccc5)cc4)cc3n2)c1	-3%	-5%	i	i
COc1ccc(NC(=O)CCNS(=O)(=O)c2ccc(C)c(C)c2)cc1OC	1%	1%	i	i
Cc1ccc(C)c2c1cc(C)c1nnc(SCc3ccccn3)n12	11µM*	nt	i	i
Cc1ccc(S(=O)(=O)N2CCN(c3nc(-n4ccnc4)nc4ccccc34)CC2)cc1	nt	2µM*	nt	nt
CCOc1ccc(C(=O)CCC(=O)O)cc1	-16%	4%	i	i
C/C=C/C=C/C(=O)N1CC[C@]23c4ccccc4N[C@H]4N(C)c5cccc6c5[C@]42CCN([C@H]6C2OC2(C)C)[C@H]13 (some centres not stated)	12%	8%	?	16µM*
Cc1ccc(S(=O)(=O)NCCC(=O)NNc2c(F)c(F)cc(F)c2F)cc1	7%	-3%	i	i
COc1ccc(/C(N)=N/OC(=O)c2cccs2)cc1	16µM*	-60%	i	i
NC(=S)c1ccc(OCCCc2ccccc2)cc1	10µM*	8%	i	i
O=C(Nc1ccccc1Sc1ccccc1)c1ccc(F)cc1	15%	-9%	14µM*	i
CNc1nc(C)c([N+](=O)[O-])c(Nc2ccc(OC)cc2)n1	13µM*	11%	i	i
CC(C)(C)N1C(=O)[C@H]2[C@@H](c3ccc(Br)cc3)N3C(=O)N(c4cccc(Cl)c4)C(=O)[C@@]3(Cc3ccccc3)[C@H]2C1=O	0%	11%	i	13µM*
C=C1CC2(CC(c3ccccc3)OC(c3ccccc3)C2)OC1=O (configuration not stated)	10µM*	6%	i	nt
COc1ccc([C@H]2CC(=O)C=C(c3cc(C)ccc3OC)C2)cc1	?	8%	i	i
COc1ccc(-c2nsc(NC(=O)c3oc4ccc(Cl)cc4c3C)n2)cc1	5%	nt	i	i
CN1C(=O)C2(OCC(C)([N+](=O)[O-])CO2)c2ccccc21 (configuration not stated)	5%	-2%	i	i
COc1ccc(-n2c3c(c(=O)[nH]c2=O)C(NC(=O)c2ccccc2Cl)(C(F)(F)F)C(=O)N3)cc1 (configuration not stated)	4%	nt	i	i
CCOC(=O)c1cccc(NC(=O)Cn2nc(C)n3cccc3c2=O)c1	16%	1%	nt	i
CCOC(=O)N1CCN(C2OC(=O)c3ccccc32)CC1 (configuration not stated)	-7%	0%	i	i
Cc1ccc(C)c(NC(=S)NCCc2ccc(F)cc2)c1	?	2%	?	i
Cc1cc(C)cc(OCCn2nnc3ccccc32)c1	22µM*	3%	i	i
N#Cc1cn(CCOc2ccccc2F)c2ccccc12	?	?	?	i
CCOC(=O)c1cc(OC(=O)c2cc(Cl)ccc2OC)n(-c2ccccc2)n1	22%	-36%	i	i
N=c1c2c(ccn1Cc1ccccc1)Oc1ccc3ccccc3c1C2c1ccccc1 (configuration not stated)	nt	nt	nt	14µM*
COc1ccc(-n2c(SCC(=O)Nc3cc(C)c(NC(=O)c4ccccc4)cc3OC)nnc2-c2ccco2)cc1	nt	nt	nt	11µM*
SMILES	TDP-43 yeast inh	aSyn rescue	Abeta yeast res	FUS suppressor
c1ccc(-n2cnc3ccccc32)cc1	12%	3%	i	i
CSCCC(NS(=O)(=O)c1cccs1)C(=O)NCc1cccs1 (configuration not stated)	11%	0%	i	i
O=[N+]([O-])c1cc(Br)c(Nc2ccccc2)c([N+](=O)[O-])c1	3.5µM*	6%	i	i
COc1ccc(/C=C(/NC(=O)c2ccccc2)C(=O)NCCN2CCOCC2)cc1OC	-20%	0%	i	nt
COc1ccc2cc(OCC(=O)NNC(=O)Nc3ccc(C(C)=O)cc3)ccc2c1	3%	6%	i	i
O=S(=O)(Nc1ccccc1Br)c1cccc2cccnc12	16%	11%	i	i
O=[N+]([O-])c1nn(-c2ccc3c(c2)OCCO3)n(O)c1=Nc1ccccc1	11µM*	-16%	i	i
Cc1ccccc1N1CCN(S(=O)(=O)c2ccccc2)CC1	13µM*	6%	i	i
Nc1ncnc2c1ncn2C1CCCO1 (configuration not stated)	35µM*	-13%	i	i
Cc1ccc(Nc2nc(N)c([N+](=O)[O-])c(N3CCOCC3)n2)cc1C	18µM*	9%	?	i
CN(CC(=O)NCc1ccccn1)S(=O)(=O)c1cc(Cl)ccc1Cl	-12%	-3%	i	i
